# This is part of a sample that, as a whole, favours compounds with a hit. Of some 83,000 tested, about 20% had one in any assay.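 48-hour exposure, single concentration, 96-well plates; percent growth endpoint where 0 means no net growth. Active: below 10.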 A number with no mark means an inactive call. The source made the active and inactive calls.
# Legend:
# Experiment in all cases: NCI-60 one-dose screen, 48 h (100 = growth as untreated, 0 = no growth, -100 = all killed)
# Conditions in all cases: 10 µM
# [1] = system: DU-145 prostate
# [2] = system: K-562 leukemia
# [3] = system: MALME-3M melanoma
# [4] = system: MDA-MB-231 breast
# [5] = system: RXF 393 renal
# [6] = system: SF-268 CNS
# [7] = system: SF-295 CNS
# [8] = system: SF-539 CNS
# [9] = system: UACC-257 melanoma
# [10] = system: M14 melanoma
# [11] = system: HT29 colon
# [12] = system: SNB-75 CNS
# [13] = system: SNB-19 CNS
# [14] = system: U251 CNS
# [15] = system: PC-3 prostate
# [16] = system: SK-MEL-5 melanoma
# [17] = system: UACC-62 melanoma
# [18] = system: LOX IMVI melanoma
# [19] = system: SK-MEL-28 melanoma
# [20] = system: HCT-15 colon
SMILES,growth [1],growth [2],growth [3],growth [4],growth [5],growth [6],growth [7],growth [8],growth [9],growth [10],growth [11],growth [12],growth [13],growth [14],growth [15],growth [16],growth [17],growth [18],growth [19],growth [20]
COc1cc(-c2nn(-c3cccc(NC(=O)CCNc4ccc(N5CCOCC5)cc4)c3)cc2-c2ccncc2)ccc1Cl,29.2%,11.2%,21.9%,-9.17% (active),20.9%,31.8%,13.4%,29.1%,20.1%,2.71% (active),11.8%,40.1%,32.9%,24%,8.06% (active),-40.5% (active),13.9%,6.71% (active),31.6%,
Cc1ccc2nc(Cl)c(-c3nc4ccccc4o3)cc2c1,103%,80.7%,86.9%,91.4%,102%,87.9%,105%,99.2%,108%,106%,102%,90.2%,93.2%,102%,79.8%,88.7%,94.9%,82.8%,,
CCCCC1(O)CCCCC1,101%,96.1%,97.2%,103%,98.8%,103%,97.6%,118%,102%,99.3%,98.5%,105%,106%,99.1%,103%,105%,102%,,106%,
COc1ccc(/C(=N\N)C(=O)c2ccccc2)cc1 (tested in a mixture with another compound),108%,101%,106%,102%,96.9%,96.2%,89%,114%,90.8%,124%,87.7%,93.2%,94%,,90.8%,97.3%,92.8%,97.8%,102%,91.1%
COc1cc(/C=C2\CCCC3=C2N=C2SC(C)=CN2C3c2cc(OC)c(OC)c(OC)c2)cc(OC)c1OC (configuration not stated),-26.9% (active),20.4%,4.83% (active),18.9%,-71.9% (active),14.7%,2.48% (active),7.53% (active),-27% (active),2.47% (active),-49.1% (active),59.4%,52.7%,,44.5%,-71.6% (active),,-70.4% (active),-51.6% (active),-65.4% (active)
COc1ccc(/C=C2\CCCC3=C2N=C2SC(C)=CN2C3c2ccc(OC)cc2)cc1 (configuration not stated),107%,96.1%,80%,101%,102%,116%,106%,111%,90.9%,98.8%,104%,97.7%,100%,,99.9%,92.3%,,91.5%,96.2%,102%
Cc1cc(O)ccc1C1=NN(c2ccc(S(C)(=O)=O)cc2)C(=O)CC1,92.2%,20.6%,52.7%,74.8%,81.2%,80.3%,32.1%,73.8%,93%,49.2%,38.9%,75.2%,78.2%,,77.9%,68.3%,,67.5%,81.2%,44.9%
Cc1ccc(-n2nnnc2N)c(C)c1,122%,115%,119%,110%,143%,114%,96.7%,123%,108%,104%,123%,101%,113%,99.5%,105%,115%,96.4%,93.8%,112%,

# Reference: PubChem BioAssay (NCI)
